In PubChem BioAssay (NCATS):
Several values for one entry are separate records, joined by “and”; a condition that tells them apart may be missing. Equal values may be shown once. Inconclusive results are not listed. Activity calls are given as the source filed them. Unless noted, the call rests on the fitted dose curve; in most records, active means well fitted curve in the direction sought with a large enough effect; inconclusive means small, poorly fitted or top-dose-only effect, or another doubt; inactive means no such curve, though single readings can be large; an effect the other way counts as inactive or inconclusive.

Tests used:
[1] = qHTS for Activators of Parkin Expression: LOPAC Validation Assay (NLuc Reporter) (AID 720572)
Outline: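 NLuc signal, read 10 min after reagent and following a prior FLuc read, is normalized to DMSO (0) and positive controls (100%). Cells: neuronal Parkin-promoter coincidence reporter line; compounds tested 7-point, 24 h, 37 C, 5% CO2.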

[2] = qHTS for Activators of Parkin Expression: LOPAC Validation Assay (FLuc Reporter) (AID 720573)
Outline: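 Neuronal cell line stably expressing FLuc/NLuc coincidence reporter under the Parkin promoter, 1,500 cells/well, dosed 24 h after seeding in 7-point series for 24 h at 37 C. FLuc luminescence read; normalized to DMSO and positive control (100%).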

[3] = target: T1, Hexokinase-4 (Homo sapiens) + Glucokinase regulatory protein (Homo sapiens) (UniProt P35557+Q14397); experiment: qHTS assay for inhibitors of recombinant human GCK-GKRP interaction: Diaphorase-coupled assay (AID 743205)
Outline: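 Compounds pre-incubated 20 min with substrate, then 10 nM GST-GCK with 10 nM FLAG-GKRP added. GCK activity coupled via G6PDH and diaphorase to resorufin (5 mM glucose, 0.4 mM ATP, 0.15 mM NADP+, pH 7.6), read kinetically over 30 minutes at Ex 525/Em 590 nm.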

[4] = target: T1, Hexokinase-4 (Homo sapiens) + Glucokinase regulatory protein (Homo sapiens); experiment: qHTS assay for inhibitors of recombinant human GCK-GKRP interaction: ADP-Glo assay (AID 743206);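 further: plate controls were DMSO plus enzyme for no effect and no enzyme for full effect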
Outline: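 Pin-transferred compounds meet a 15 nM GST-GCK/15 nM FLAG-GKRP/2 uM S6P mix (dispense concentrations). ATP is then added to 0.4 mM final with 5 mM glucose, and the reaction runs 60 min at room temperature. ADP is quantified luminescently.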

[5] = qHTS assay for small molecule agonists of the antioxidant response element (ARE) signaling pathway measured by Nrf2-dependant transcriptional activity (AID 720636; active means well fitted curve in the direction sought with a large enough effect in the repeat runs; an effect the other way counts as inactive or inconclusive; further: potency means the concentration at half of the fitted maximal effect)
Outline: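 Quantitative HTS format in HepG2 cells stably expressing an ARE-luciferase reporter; 16 hr compound treatment at 37 C, luciferase signal detected with ONE-Glo.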

[6] = qHTS assay for small molecule agonists of the antioxidant response element (ARE) signaling pathway measured by Nrf2-dependant transcriptional activity - cell viability counter screen (AID 720653; active means well fitted curve in the direction sought with a large enough effect in the repeat runs; an effect the other way counts as inactive or inconclusive; further: on the % scale 0 is the no-effect control and ±100 the full control effect); details: ARE-bla HepG2 viability, CellTiter-Glo ATP luminescence, 16 h; max response: active compounds read low
Outline: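 ARE-bla HepG2 cells treated with compounds for 16 h at 37C; this counter screen measures viability as intracellular ATP by CellTiter-Glo luminescence after 30 min at room temperature.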

[7] = qHTS assay for cell viability of HEK293 cells (AID 743288); details: ATP luminescence (CellTiter-Glo), 18 h; max response: active compounds read low; further: on the % scale 0 is the no-effect control and ±100 the full control effect; nearly all actives have a fitted effect of over 50% in size
Outline: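 Steps: plate 2,000 parental HEK293 cells per well; incubate ≥5 h, 37 C; add compounds in DMSO; incubate 18 h, 37 C; add CellTiter-Glo; wait 30 min at room temperature; read luminescence.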

[8] = qHTS assay for cell viability of the p53RE-bla HCT-116 cell line (AID 743292); further: nearly all actives have a fitted effect of over 55% in size; further: potency means the concentration at half of the fitted maximal effect
Outline: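 Viability of compound-treated p53RE-bla HCT-116 cells is taken from ATP-dependent luciferase luminescence. Treatment lasts 16 h at 37 C after a 5 h settling period; detection follows 30 min at room temperature.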

[9] = target: T1, Hexokinase-4 (Homo sapiens) + Glucokinase regulatory protein (Homo sapiens); experiment: qHTS assay for inhibitors of recombinant human GCK-GKRP interaction: HTRF assay (AID 743207);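 further: 0% = DMSO with GCK present and -100% = DMSO wells lacking GCK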
Outline: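 HTRF binding of 5 nM GST-GCK and 5 nM FLAG-GKRP with 2 uM S6P in pH 7.1 Hepes buffer (MgCl2, KCl, DTT, Tween 20, BSA). Anti-FLAG XL665 and anti-GST donor added, 60 min at room temperature; 665/615 nm read, normalized to with- and without-GCK controls.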

[10] = qHTS Assay for Identifying Gametocytocidal Compounds (AID 743244);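 further: on the % scale 0 is the no-effect control and ±100 the full control effect; actives lower the fluorescent signal which means gametocytes are killed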; details: P. falciparum 3D7 stage III-V gametocytes, alamarBlue, 72 h; max response: active compounds read low
Outline: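 P. falciparum 3D7 stage III–V gametocytes (20,000 cells/well) were exposed to compounds for 72 h at 37 °C, 5% CO2. AlamarBlue was then added for 24 h; decreased resorufin fluorescence (Ex 525/Em 598 nm) indicated loss of viability.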

T1 sequence (P35557 whole entry, looked up): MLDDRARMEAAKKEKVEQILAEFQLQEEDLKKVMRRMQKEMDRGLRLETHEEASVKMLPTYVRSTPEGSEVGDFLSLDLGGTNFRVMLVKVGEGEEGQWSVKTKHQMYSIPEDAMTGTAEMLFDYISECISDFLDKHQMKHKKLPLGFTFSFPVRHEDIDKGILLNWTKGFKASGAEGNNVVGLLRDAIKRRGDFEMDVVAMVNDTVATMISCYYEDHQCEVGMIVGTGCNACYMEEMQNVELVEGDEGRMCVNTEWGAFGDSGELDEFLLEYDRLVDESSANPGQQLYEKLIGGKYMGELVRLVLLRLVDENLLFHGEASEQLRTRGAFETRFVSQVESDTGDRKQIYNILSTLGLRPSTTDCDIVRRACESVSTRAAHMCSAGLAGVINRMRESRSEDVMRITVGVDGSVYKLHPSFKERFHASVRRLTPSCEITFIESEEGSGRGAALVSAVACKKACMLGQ
T1 sequence (Q14397 whole entry, looked up): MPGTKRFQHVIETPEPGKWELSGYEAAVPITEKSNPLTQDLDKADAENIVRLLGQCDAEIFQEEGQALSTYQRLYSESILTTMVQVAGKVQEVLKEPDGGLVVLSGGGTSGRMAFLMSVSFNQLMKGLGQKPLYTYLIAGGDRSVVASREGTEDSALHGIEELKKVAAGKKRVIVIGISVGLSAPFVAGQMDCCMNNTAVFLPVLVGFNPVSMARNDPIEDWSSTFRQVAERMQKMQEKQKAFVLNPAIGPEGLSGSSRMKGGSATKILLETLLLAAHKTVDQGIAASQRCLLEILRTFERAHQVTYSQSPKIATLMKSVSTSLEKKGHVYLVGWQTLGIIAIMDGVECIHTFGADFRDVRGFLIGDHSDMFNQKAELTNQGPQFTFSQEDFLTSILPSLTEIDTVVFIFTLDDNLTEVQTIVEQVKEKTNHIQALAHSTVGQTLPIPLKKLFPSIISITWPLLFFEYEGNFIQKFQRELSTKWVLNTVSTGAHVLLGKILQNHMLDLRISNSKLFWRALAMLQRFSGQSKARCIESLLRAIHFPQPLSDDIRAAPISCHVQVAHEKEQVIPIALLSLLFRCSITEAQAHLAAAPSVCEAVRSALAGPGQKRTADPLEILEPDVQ

Clc1ccc(C(c2ccc(Cl)cc2)n2cc[n+](CC(OCc3ccc(Cl)cc3Cl)c3ccc(Cl)cc3Cl)c2)cc1 (stereo not given)
inactive: Potency [1] | Potency [2] | outcome [3] | outcome [4]

O=c1cc(-c2ccccc2)oc2cc(O)cc(O)c12
inactive: max response [6] -2.85% | max response [7] -14.1% | Potency [8]
active: Potency [5] 13.7 µM

CC(C)(C)c1ccc(C(O)CCCN2CCC(C(O)(c3ccccc3)c3ccccc3)CC2)cc1 (stereo not given)
inactive: Potency [1] | Potency [2]

Clc1ccc(Cn2c(CN3CCCC3)nc3ccccc32)cc1
inactive: Potency [1] | Potency [2] | outcome [3] | outcome [4] | outcome [9]

O=C(O)c1cc(O)c2c(c1)C(=O)c1cccc(O)c1C2=O
inactive: Potency [5] | max response [7] -22.9%
active: Potency [8] 35.5 µM

CC(=O)CCCCn1c(=O)c2c(ncn2C)n(C)c1=O
inactive: Potency [1] | Potency [2] | outcome [3] | outcome [4] | outcome [9] | max response [10] -1.45% and 1.03%

CC(C)NCC(O)COc1cccc2[nH]ccc12 (stereo not given)
inactive: Potency [1] | max response [10] 5.47% and 6.31%

NCCS
inactive: Potency [1] | Potency [2] | outcome [3] | outcome [4] | outcome [9] | max response [10] -3.42% and 10.4% and 19.2%

CCn1cc(C(=O)O)c(=O)c2ccc(C)nc21
inactive: Potency [1] | Potency [2] | Potency [5] | max response [6] 11.7% and 3.46% | max response [10] 5.72% and 15.6% | max response [7] 1.7% and -2.87% | Potency [8]

CCN(CC)CCOC(=O)c1ccc(N)cc1
inactive: Potency [1] | Potency [2] | outcome [3] | outcome [4] | outcome [9] | max response [10] 17.2% and 7.74%

O=c1c(-c2ccc(O)cc2)coc2cc(O)ccc12
inactive: max response [6] -5.4% and -12% | outcome [3] | outcome [4] | outcome [9] | max response [10] 16.7% | max response [7] -7.57% and -12.8% | Potency [8]

CC(=O)c1ccc(S(=O)(=O)NC(=O)NC2CCCCC2)cc1
inactive: Potency [1] | Potency [2] | Potency [5] | max response [6] 2.45% and -5.62% | outcome [3] | outcome [4] | outcome [9] | max response [10] -4.23% and -12.4% | max response [7] 4.87% and -10.8% | Potency [8]

COc1ccccc1N1CCN(CCCNc2cc(=O)n(C)c(=O)n2C)CC1
inactive: Potency [1] | Potency [2] | outcome [3] | outcome [4] | outcome [9] | max response [10] 9.05% and -4.71% and 2.95%

CCN(CC)C(=O)c1ccc(O)c(OC)c1
inactive: Potency [1] | Potency [2] | outcome [3] | outcome [4] | outcome [9] | max response [10] 14.2% and 0.626% and 4.97%

Cc1cccc(C)c1OCC(C)N (stereo not given)
inactive: Potency [1] | Potency [2] | outcome [3] | outcome [4] | outcome [9] | max response [10] 9.33% and -4.15% and 13.1%

CN(C)CCC(c1ccccc1)c1ccccn1 (stereo not given)
inactive: Potency [1] | Potency [2] | Potency [5] | max response [6] -6.47% | outcome [3] | outcome [4] | outcome [9] | max response [10] 15.2% | max response [7] 2.94% | Potency [8]

O=C(NCCN1CCOCC1)c1ccc(Cl)cc1
inactive: Potency [1] | Potency [2] | outcome [3] | outcome [4] | outcome [9] | max response [10] -4.13% and 9.69% and 29.4%

COC(=O)[C@@H]1[C@H]2C[C@H]3c4[nH]c5ccccc5c4CCN3C[C@@H]2CC[C@@H]1O
inactive: Potency [1] | Potency [2] | outcome [3] | outcome [4] | outcome [9] | max response [10] 29.3% and 18.6%

CC(C)OC(=O)C(C)(C)Oc1ccc(C(=O)c2ccc(Cl)cc2)cc1
inactive: max response [6] 3.55% | outcome [3] | outcome [4] | outcome [9] | max response [10] 7.26% and 15.7% | max response [7] -17.2% | Potency [8]

CCN1CCC[C@H]1CNC(=O)c1cc(S(N)(=O)=O)ccc1OC
inactive: Potency [1] | Potency [2] | outcome [3] | outcome [4] | outcome [9] | max response [10] 11.5% and 6.55%

O=c1[nH]cnc2c1ncn2[C@H]1CC[C@@H](CO)O1
inactive: Potency [5] | max response [6] 7.68% and 6.47% | max response [10] -6.96% | max response [7] -8.26% and -9.92% | Potency [8]
